Assay results taken from the supplement of paper PMC10849652.
About 8,800 targets were measured; listed, in parts, are those with a hit and a random draw of the rest. About 0.5% of all pairs of compound and target were hits.

Experiments:
Test in all cases: log2 fold change, soluble protein after heating vs DMSO (PISA); higher = thermal stabilisation; K562 lysate, 10 uM; active = over 0.2 and 3.5 SD of the protein, either way, in both replicates (recomputed)
nilotinib = compound: Cc1cn(-c2cc(NC(=O)c3ccc(C)c(Nc4nccc(-c5cccnc5)n4)c3)cc(C(F)(F)F)c2)cn1 [nilotinib]
In short: (§1)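 Soluble protein was defined as the supernatant remaining after 21,000xg for 90 min, following pooling of heated aliquots and adjustment to 0.5% NP-40 at 4°C. Before that, crude K562 extract at 1 mg/mL protein in PBS pH 7.4 with 1 mM MgCl2 was treated with 10 μM compound for 30 min and heated for 3 min across 48°C-58°C. Quantification used TMTpro 16plex LC-MS/MS with channel sums equalised, and values are log-two fold changes in thermal stability relative to solvent controls from duplicates.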

[1] = compound: Cc1nc(Nc2n[nH]c3c2CN(C(=O)N[C@H](CN(C)C)c2ccccc2)C3(C)C)c2sccc2n1
In short: as §1

dasatinib = compound: Cc1nc(Nc2ncc(C(=O)Nc3c(C)cccc3Cl)s2)cc(N2CCN(CCO)CC2)n1 [dasatinib]
In short: as §1

[2] = compound: Cc1ncc(-c2ccnc(Nc3ccc(S(C)(=O)=O)cc3)n2)n1C(C)C
In short: as §1

[3] = compound: Cn1cc(-c2ccc3c(c2)CCN3C(=O)Cc2cccc(C(F)(F)F)c2)c2c(N)ncnc21
In short: as §1

quisinostat = compound: Cn1cc(CNCC2CCN(c3ncc(C(=O)NO)cn3)CC2)c2ccccc21 [quisinostat]
In short: as §1

tipifarnib = compound: Cn1cncc1[C@@](N)(c1ccc(Cl)cc1)c1ccc2c(c1)c(-c1cccc(Cl)c1)cc(=O)n2C [tipifarnib]
In short: as §1

[4] = compound: NC(=O)Nc1cc(-c2cccc(F)c2)sc1C(=O)N[C@H]1CCCNC1
In short: as §1

[5] = compound: NC(=O)c1cnc(N[C@@H]2CCCC[C@@H]2N)nc1Nc1cccc(-n2nccn2)c1
In short: as §1

[6] = compound: NC1(c2ccc(-c3nc4ccn5c(=O)[nH]nc5c4cc3-c3ccccc3)cc2)CCC1
In short: as §1

Measured: log2 fold change

SCO1 (UniProt O75880)
inactive: nilotinib 0.046 | [1] 0.029 | dasatinib 0.001 | [2] -0.095 | [3] 0 | quisinostat -0.13 | tipifarnib -0.108 | [4] -0.033 | [5] 0.029 | [6] 0.001

RNF181 (UniProt Q9P0P0)
inactive: nilotinib 0.023 | [1] 0.027 | dasatinib 0.013 | [2] 0.007 | [3] -0.004 | quisinostat -0.027 | tipifarnib -0.03 | [4] 0.006 | [5] -0.01 | [6] -0.023

RPAP1 (UniProt Q9BWH6)
inactive: nilotinib -0.002 | [1] 0.014 | dasatinib -0.027 | [2] -0.01 | [3] 0.032 | quisinostat -0.02 | tipifarnib -0.01 | [4] 0.013 | [5] 0.029 | [6] 0.004

RAB3IL1 (UniProt Q8TBN0)
inactive: nilotinib -0.025 | [1] -0.026 | dasatinib -0.048 | [2] 0.041 | [3] 0.017 | quisinostat -0.002 | tipifarnib 0.037 | [4] 0.004 | [5] 0.017 | [6] 0.033

SAMHD1 (UniProt Q9Y3Z3)
Chain of UniProt Q9Y3Z3 (Q9Y3Z3 whole entry, looked up): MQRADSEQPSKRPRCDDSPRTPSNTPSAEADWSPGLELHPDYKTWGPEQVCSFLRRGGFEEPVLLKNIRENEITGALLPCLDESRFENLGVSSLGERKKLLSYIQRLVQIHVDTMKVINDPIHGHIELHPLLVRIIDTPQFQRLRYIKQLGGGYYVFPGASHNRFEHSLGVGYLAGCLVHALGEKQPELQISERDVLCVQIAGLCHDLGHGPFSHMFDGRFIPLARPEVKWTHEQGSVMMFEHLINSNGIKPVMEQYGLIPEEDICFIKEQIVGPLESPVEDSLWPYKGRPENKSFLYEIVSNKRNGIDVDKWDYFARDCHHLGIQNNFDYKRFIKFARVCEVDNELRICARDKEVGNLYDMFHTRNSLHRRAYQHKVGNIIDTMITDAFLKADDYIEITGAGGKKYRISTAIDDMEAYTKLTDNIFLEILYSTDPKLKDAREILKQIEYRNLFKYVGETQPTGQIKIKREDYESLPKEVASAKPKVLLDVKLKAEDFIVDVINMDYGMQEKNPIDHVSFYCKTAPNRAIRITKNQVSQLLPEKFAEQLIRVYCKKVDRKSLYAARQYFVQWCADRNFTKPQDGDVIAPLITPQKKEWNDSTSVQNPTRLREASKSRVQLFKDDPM
inactive: nilotinib -0.006 | [1] 0.008 | dasatinib -0.026 | [2] 0.013 | [3] 0.066 | quisinostat -0.02 | tipifarnib 0.03 | [4] 0.054 | [5] 0.046 | [6] 0.004

S100A11 (UniProt P31949)
inactive: nilotinib 0.067 | [1] 0.007 | dasatinib 0.013 | [2] 0.056 | [3] -0.02 | quisinostat 0.05 | tipifarnib 0.041 | [4] -0.033 | [5] 0 | [6] -0.006

RCC1 isoform 2 (UniProt P18754)
inactive: nilotinib 0.024 | [1] -0.024 | dasatinib -0.071 | [2] 0.021 | [3] 0.034 | quisinostat 0.001 | tipifarnib -0.011 | [4] 0.027 | [5] -0.02 | [6] -0.043

RAD50 isoform 2 (UniProt Q92878)
inactive: nilotinib -0.004 | [1] 0.016 | dasatinib -0.042 | [2] -0.003 | [3] 0.026 | quisinostat -0.031 | tipifarnib -0.02 | [4] 0.016 | [5] 0.005 | [6] 0.001

RPS18 (UniProt P62269)
inactive: nilotinib 0.004 | [1] -0.02 | dasatinib -0.009 | [2] -0.039 | [3] -0.018 | quisinostat 0 | tipifarnib 0.031 | [4] -0.018 | [5] 0.014 | [6] -0.006

RFC3 (UniProt P40938)
inactive: nilotinib 0 | [1] -0.05 | dasatinib -0.036 | [2] 0.034 | [3] 0.021 | quisinostat -0.081 | tipifarnib 0.002 | [4] 0.094 | [5] 0.01 | [6] -0.006

REL isoform 2 (UniProt Q04864)
inactive: nilotinib 0.009 | [1] -0.032 | dasatinib -0.015 | [2] -0.041 | [3] 0.056 | quisinostat -0.005 | tipifarnib 0.014 | [4] 0.005 | [5] -0.009 | [6] -0.017

RBM42 (UniProt Q9BTD8)
inactive: nilotinib 0.102 | [1] -0.039 | dasatinib -0.021 | [2] 0.009 | [3] -0.039 | quisinostat -0.033 | tipifarnib 0.073 | [4] -0.022 | [5] -0.049 | [6] 0.004

SASS6 (UniProt Q6UVJ0)
inactive: nilotinib -0.032 | [1] 0.01 | dasatinib -0.083 | [2] 0.017 | [3] 0.008 | quisinostat -0.045 | tipifarnib -0.03 | [4] 0.03 | [5] 0.044 | [6] 0.003

ROCK1 (UniProt Q13464)
Chain of UniProt Q13464 (Q13464 whole entry, looked up): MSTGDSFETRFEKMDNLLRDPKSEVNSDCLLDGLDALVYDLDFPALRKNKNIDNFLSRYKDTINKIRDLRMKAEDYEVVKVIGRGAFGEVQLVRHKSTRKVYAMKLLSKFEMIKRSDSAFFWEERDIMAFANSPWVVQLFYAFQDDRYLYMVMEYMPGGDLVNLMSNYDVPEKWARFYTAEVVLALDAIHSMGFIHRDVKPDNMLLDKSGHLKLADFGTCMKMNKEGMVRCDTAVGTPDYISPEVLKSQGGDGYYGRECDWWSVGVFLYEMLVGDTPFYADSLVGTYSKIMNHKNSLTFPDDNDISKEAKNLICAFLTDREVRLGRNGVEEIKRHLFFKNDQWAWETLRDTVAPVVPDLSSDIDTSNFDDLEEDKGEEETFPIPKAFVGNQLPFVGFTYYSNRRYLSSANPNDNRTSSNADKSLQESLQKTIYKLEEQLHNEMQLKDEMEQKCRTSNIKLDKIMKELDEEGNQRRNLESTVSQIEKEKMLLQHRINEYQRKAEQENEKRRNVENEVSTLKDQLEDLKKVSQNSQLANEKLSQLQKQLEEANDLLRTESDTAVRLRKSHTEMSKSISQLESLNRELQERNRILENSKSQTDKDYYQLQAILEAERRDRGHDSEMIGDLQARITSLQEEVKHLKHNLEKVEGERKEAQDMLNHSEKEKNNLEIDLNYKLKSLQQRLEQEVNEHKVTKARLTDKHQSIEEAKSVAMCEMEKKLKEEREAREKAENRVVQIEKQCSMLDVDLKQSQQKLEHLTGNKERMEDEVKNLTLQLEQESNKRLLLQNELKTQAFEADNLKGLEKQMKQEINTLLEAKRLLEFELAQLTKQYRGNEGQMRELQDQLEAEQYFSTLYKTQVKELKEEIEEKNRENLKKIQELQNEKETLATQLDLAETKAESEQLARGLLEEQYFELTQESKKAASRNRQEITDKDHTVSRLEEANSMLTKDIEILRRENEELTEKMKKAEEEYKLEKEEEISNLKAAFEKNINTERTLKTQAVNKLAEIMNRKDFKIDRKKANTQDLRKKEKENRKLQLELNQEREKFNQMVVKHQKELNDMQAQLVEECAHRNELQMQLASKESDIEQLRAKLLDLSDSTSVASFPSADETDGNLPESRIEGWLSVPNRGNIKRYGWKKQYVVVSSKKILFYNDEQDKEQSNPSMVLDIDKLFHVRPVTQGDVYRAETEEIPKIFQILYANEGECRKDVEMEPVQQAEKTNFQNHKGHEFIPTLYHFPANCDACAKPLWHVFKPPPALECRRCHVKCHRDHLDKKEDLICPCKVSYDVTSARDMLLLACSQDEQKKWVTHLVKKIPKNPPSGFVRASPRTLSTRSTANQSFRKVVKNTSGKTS
inactive: nilotinib -0.013 | [1] -0.001 | dasatinib -0.004 | [2] 0.006 | [3] 0.011 | quisinostat -0.01 | tipifarnib 0.001 | [5] 0.009 | [6] 0.013

RALGAPB isoform 3 (UniProt Q86X10)
inactive: dasatinib 0.052 | [3] -0.034

RBM4 isoform 3 (UniProt Q9BWF3)
inactive: quisinostat -0.094 | [4] 0.06

RNASEH2B, A0A1B0GUE7
inactive: nilotinib -0.01 | [1] 0.037 | [2] 0.211 | tipifarnib 0.067 | [5] 0.035

SEMA4G isoform 2 (UniProt Q9NTN9)
inactive: dasatinib 0.006 | [3] 0.235 | quisinostat 0.074 | [4] 0.085 | [6] 0.077

RASA3 (UniProt Q14644)
inactive: nilotinib 0.065 | [1] -0.014 | dasatinib -0.144 | [2] 0.039 | [3] 0.109 | quisinostat 0.062 | tipifarnib 0.009 | [4] 0.011 | [5] 0.012 | [6] 0.089

RNF24 isoform 2 (UniProt Q9Y225)
Chain of UniProt Q9Y225 (Q9Y225 whole entry, looked up): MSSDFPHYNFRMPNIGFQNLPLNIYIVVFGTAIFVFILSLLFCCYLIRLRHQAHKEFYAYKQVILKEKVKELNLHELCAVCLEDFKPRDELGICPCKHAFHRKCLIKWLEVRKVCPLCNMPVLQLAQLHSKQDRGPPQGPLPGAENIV
inactive: nilotinib 0.105 | [1] -0.028 | [2] 0.123 | quisinostat -0.139 | tipifarnib 0.034 | [4] -0.075 | [6] 0.051

RFWD3 (UniProt Q6PCD5)
Chain of UniProt Q6PCD5 (Q6PCD5 whole entry, looked up): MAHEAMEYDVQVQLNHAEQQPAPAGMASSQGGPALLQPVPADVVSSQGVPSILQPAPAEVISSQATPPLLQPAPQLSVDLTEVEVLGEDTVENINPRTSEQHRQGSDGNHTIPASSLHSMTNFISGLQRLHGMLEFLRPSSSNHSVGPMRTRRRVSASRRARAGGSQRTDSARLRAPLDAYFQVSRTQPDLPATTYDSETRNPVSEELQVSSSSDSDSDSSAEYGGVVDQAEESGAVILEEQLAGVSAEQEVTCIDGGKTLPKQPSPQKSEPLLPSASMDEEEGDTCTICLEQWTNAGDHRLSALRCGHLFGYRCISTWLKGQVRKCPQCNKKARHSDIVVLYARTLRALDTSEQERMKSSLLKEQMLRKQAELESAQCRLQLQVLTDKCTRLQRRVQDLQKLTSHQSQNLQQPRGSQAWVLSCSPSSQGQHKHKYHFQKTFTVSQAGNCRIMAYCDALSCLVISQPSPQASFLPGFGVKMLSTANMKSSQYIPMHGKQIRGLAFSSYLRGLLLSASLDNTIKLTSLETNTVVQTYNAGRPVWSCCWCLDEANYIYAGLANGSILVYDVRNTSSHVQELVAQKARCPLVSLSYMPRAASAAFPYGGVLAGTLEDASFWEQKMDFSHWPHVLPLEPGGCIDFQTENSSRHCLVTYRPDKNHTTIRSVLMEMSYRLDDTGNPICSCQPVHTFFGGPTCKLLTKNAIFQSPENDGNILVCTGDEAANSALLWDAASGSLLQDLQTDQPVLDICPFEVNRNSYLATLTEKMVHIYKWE
inactive: nilotinib 0.042 | [1] -0.066 | dasatinib 0.027 | [2] -0.082 | [3] 0.004 | quisinostat -0.041 | tipifarnib -0.037 | [4] 0.003 | [6] -0.053

REXO4 (UniProt Q9GZR2)
inactive: nilotinib -0.001 | [1] -0.009 | dasatinib -0.008 | [2] 0.021 | [3] 0.008 | quisinostat 0.013 | tipifarnib 0.015 | [4] 0.03 | [5] -0.045 | [6] 0.034

RTTN (UniProt Q86VV8)
Chain of UniProt Q86VV8 (Q86VV8 whole entry, looked up): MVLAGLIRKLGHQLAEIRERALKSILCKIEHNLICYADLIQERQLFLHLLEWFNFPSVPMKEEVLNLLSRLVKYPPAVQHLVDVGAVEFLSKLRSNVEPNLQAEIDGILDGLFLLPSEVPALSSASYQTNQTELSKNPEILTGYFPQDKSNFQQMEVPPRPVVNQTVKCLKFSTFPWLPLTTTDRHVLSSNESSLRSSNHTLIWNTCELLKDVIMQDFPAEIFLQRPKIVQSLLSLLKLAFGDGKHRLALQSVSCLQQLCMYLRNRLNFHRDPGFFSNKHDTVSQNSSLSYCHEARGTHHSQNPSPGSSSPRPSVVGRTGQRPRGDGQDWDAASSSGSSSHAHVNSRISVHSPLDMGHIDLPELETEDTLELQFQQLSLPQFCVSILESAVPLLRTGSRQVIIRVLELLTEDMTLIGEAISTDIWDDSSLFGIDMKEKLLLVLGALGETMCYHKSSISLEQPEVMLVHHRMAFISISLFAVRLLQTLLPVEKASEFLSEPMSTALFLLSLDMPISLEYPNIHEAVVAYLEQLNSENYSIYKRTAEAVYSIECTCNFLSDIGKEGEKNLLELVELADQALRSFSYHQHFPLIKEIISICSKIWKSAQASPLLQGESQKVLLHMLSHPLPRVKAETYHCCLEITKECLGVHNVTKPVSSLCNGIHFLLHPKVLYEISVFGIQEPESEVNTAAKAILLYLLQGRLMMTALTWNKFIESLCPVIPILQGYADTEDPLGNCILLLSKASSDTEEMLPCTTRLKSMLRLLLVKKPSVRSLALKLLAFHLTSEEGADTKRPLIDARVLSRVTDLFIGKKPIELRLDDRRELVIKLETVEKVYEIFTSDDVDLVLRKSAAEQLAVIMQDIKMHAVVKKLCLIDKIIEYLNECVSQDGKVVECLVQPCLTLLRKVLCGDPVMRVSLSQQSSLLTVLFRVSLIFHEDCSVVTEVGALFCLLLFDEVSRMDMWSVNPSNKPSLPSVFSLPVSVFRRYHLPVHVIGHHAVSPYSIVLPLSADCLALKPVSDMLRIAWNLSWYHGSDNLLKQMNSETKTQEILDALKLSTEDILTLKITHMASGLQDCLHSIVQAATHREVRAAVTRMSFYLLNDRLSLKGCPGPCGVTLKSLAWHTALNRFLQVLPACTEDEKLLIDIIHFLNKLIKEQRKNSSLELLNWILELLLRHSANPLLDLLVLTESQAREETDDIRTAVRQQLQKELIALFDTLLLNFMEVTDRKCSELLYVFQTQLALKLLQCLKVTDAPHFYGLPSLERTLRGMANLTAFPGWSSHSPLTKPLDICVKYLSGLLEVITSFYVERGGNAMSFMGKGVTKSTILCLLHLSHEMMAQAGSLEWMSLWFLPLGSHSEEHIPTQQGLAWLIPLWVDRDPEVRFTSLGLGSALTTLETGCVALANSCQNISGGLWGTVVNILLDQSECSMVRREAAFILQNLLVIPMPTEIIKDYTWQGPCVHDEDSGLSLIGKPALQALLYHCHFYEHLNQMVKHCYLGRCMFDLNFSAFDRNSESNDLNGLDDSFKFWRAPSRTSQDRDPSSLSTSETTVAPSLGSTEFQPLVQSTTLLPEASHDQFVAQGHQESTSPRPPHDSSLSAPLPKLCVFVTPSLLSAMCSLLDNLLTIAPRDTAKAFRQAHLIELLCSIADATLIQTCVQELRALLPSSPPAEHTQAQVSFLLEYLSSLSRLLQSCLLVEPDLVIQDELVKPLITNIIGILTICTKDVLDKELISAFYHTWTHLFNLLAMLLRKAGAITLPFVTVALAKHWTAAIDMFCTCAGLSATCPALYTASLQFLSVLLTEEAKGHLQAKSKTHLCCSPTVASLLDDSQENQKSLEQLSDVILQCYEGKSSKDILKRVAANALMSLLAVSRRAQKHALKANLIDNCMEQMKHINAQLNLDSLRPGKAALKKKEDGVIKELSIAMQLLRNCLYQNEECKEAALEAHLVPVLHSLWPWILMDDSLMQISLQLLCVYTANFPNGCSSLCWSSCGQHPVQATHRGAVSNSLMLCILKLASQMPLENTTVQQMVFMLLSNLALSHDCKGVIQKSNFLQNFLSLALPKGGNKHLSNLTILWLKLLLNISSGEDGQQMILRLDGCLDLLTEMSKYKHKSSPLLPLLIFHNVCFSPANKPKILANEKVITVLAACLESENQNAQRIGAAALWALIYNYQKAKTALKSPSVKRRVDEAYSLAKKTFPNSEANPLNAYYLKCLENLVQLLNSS
inactive: nilotinib -0.102 | [1] 0.14 | dasatinib -0.086 | [2] -0.003 | [3] -0.161 | tipifarnib -0.069 | [5] -0.282 | [6] 0.216

RINT1 (UniProt Q6NUQ1)
inactive: nilotinib 0.043 | [1] 0.075 | dasatinib -0.115 | [2] 0.028 | [3] 0.012 | quisinostat -0.029 | tipifarnib -0.044 | [4] 0.071 | [5] 0.001 | [6] -0.014

SAMD4A (UniProt Q9UPU9)
inactive: dasatinib -0.228 | [3] -0.005 | quisinostat -0.069 | [4] 0.058 | [5] -0.023 | [6] 0.012

RBBP7 (UniProt C9J7L0)
inactive: nilotinib -0.133 | [1] 0.046 | [2] 0.222 | tipifarnib 0.039

RMI2 (UniProt Q96E14)
inactive: dasatinib -0.049 | [3] -0.044 | quisinostat -0.051 | [4] 0.021 | [6] 0.082

RAB5IF isoform 5 (UniProt Q9BUV8)
inactive: nilotinib -0.033 | [1] -0.033 | dasatinib -0.108 | [2] -0.003 | [3] 0.06 | tipifarnib -0.189 | [5] 0.026 | [6] -0.096

SELENOK (UniProt Q9Y6D0)
inactive: nilotinib -0.009 | [1] -0.032 | dasatinib 0.082 | [2] 0.064 | [3] -0.032 | tipifarnib -0.077 | [5] 0.001

RUFY2 isoform 1 (UniProt Q8WXA3)
inactive: nilotinib -0.006 | [1] 0.02 | [2] 0.119 | quisinostat 0.047 | tipifarnib 0.177 | [4] 0.007

RBM45 (UniProt Q8IUH3)
inactive: nilotinib 0.051 | [1] -0.077 | [2] 0.143 | quisinostat -0.145 | tipifarnib -0.012 | [4] -0.025 | [5] 0.061

RECQL4 (UniProt O94761)
inactive: nilotinib 0.051 | [1] 0.102 | dasatinib -0.007 | [2] -0.063 | [3] -0.019 | quisinostat -0.094 | tipifarnib 0.024 | [4] 0.023 | [6] 0.017

RHBDD1 (UniProt Q8TEB9)
inactive: [5] 0.103

RNF17 (UniProt Q9BXT8)
inactive: dasatinib -0.055 | [3] 0.061 | quisinostat 0.142 | [4] 0.054 | [5] 0.046 | [6] 0.043
